In PubChem BioAssay (EPA / NIEHS) one finds AC50 and outcome data, which are given here for 38 molecules.

Activity calls are given as the source filed them. How the source made its calls: active means hit-call score of the fitted dose curve at least 0.9, where 1 is the maximum; inactive means score below 0.9.

Read-out in the first experiment: Monokine induced gamma interferon (MIG), CXCL9 (gene 4283)
Nature of the experiment: BSK_CASM3C_MIG: BioMAP Diversity Plus: CASM3C Assay for Monokine induced gamma interferon (MIG) Biomarker Activity (AID 2283048).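 Further: MIG protein level measured by ELISA.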 The following applies: primary human coronary artery smooth muscle cells; actives raise or lower the signal.
`CN(C)c1ccc(C(=C2C=CC(=[N+](C)C)C=C2)c2ccc(N(C)C)cc2)cc1`: the concentration at half-maximal activity (AC50) was 8.07 µM (active).
`O=C(Nc1ccc(Cl)cc1)Nc1ccc(Cl)c(Cl)c1`: the result was inactive.
Still for that read-out and setting: to `CCCCCCCCN(C)CCCCCCCC` belongs “inactive”.
As for `c1ccc2ccccc2c1`, the outcome was inactive.
For the molecule `CCCCCCCCCCCO`, the result was inactive.
On the same count and under the same terms, under `CC[C@@H]1C[C@H](N(Cc2cc(C(F)(F)F)cc(C(F)(F)F)c2)C(C)=O)c2cc(C(F)(F)F)ccc2N1C(=O)OC(C)C` stands “inactive”; under `CCCCCCCC[Si](OCC)(OCC)OCC`, “inactive”; under `O=C(OCCCCCCOC(=O)c1ccccc1)c1ccccc1`, “inactive”.
On to `COCC(C)OCC(C)OCC(C)O` (stereo unspecified), for which the result was inactive.
Same read-out and setting: under `Cc1oc2c(NC(=O)c3c(Cl)cccc3Cl)cccc2c1C(C)(C)O` stands “inactive”; under `Clc1cc(Cl)c2c(c1)N=C1CCCCCN1C2`, “inactive”; under `O=C(O)Cn1c(=O)n(Cc2ccc(Br)cc2F)c(=O)c2ccc(Cl)cc21`, “inactive”.
On to `Oc1ccccc1`, for which the outcome was inactive.
Still for that read-out and setting: to `OC12N=C(c3ccccc3)SC1Cc1cc(Cl)ccc12` (stereo unspecified) belongs “inactive”; to `Cc1ccc(C(C)C)cc1`, “inactive”.
On to `Cc1cn([C@H]2C[C@H](N=[N+]=[N-])[C@@H](CO)O2)c(=O)[nH]c1=O`, for which the outcome was inactive.
For `NC(=O)c1nc(-c2cccc(-c3cc(F)ccc3OCC(F)(F)C(F)(F)F)c2)n[nH]1`, the outcome was inactive.
As to `CCCOC(=O)c1cc(O)c(O)c(O)c1`, the result was inactive.
For `O=CCCCC=O`, the result was inactive.
For `COc1cc(C(=O)NC2CCN(C)CC2)ccc1Nc1ncc2c(n1)N(C1CCCC1)CC(F)(F)C(=O)N2C`, the half-maximal activity concentration (AC50) is 20.8 µM (active).

Read-out in the next experiment: serum amyloid A (SAA), SAA1 (gene 6288)
Nature of the experiment: BSK_CASM3C_SAA: BioMAP Diversity Plus: CASM3C Assay for serum amyloid A (SAA) Biomarker Activity (AID 2283049).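 Further: SAA protein level quantified by ELISA.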 Conditions: primary human coronary artery smooth muscle cells; actives raise or lower the signal.
Regarding `CCN(Cc1cccc(S(=O)(=O)O)c1)c1ccc(C(=C2C=CC(=[N+](CC)Cc3cccc(S(=O)(=O)O)c3)C=C2)c2ccccc2S(=O)(=O)[O-])cc1`, the result was inactive.
Regarding `CCCCOC(=O)CC(CC(=O)OCCCC)(OC(C)=O)C(=O)OCCCC`, the AC50 is 20 µM (active).
Regarding `O=c1c(-c2ccc(O)cc2)coc2cc(O)cc(O)c12`, the AC50 was 20 µM (active).
Take `CN(C)C(=O)C1(N2CCCCC2)CCN(CC[C@@]2(c3ccc(Cl)c(Cl)c3)CN(C(=O)c3ccccc3)CCO2)CC1`: the concentration at half-maximal activity (AC50) was 33.3 µM (active).
Take `CCCCOC(=O)c1ccc(O)cc1`: the result was inactive.
Turning to `O=C1CCC(C2CCCCC2)CC1`, the outcome was inactive.
Consider `CCO[Si](CCCNC(N)=O)(OCC)OCC`, for which the result was inactive.
Regarding `CCCCCCCCCCCCO`, the AC50 was 29.4 µM (active).
For the molecule `C[C@]12CC[C@@H]3c4ccc(O)cc4CC[C@H]3[C@@H]1CCC2=O`, the outcome was inactive.
Take `CC/C(=C(/CC)c1ccc(O)cc1)c1ccc(O)cc1`: the AC50 is 33.7 µM (active).
For `CCCCCc1ccc(N)cc1`, the outcome was inactive.
In the case of `CN1C(=O)CC[C@H]1c1cccnc1`, the result was inactive.
For `O=C(O)Cc1cc(I)c(Oc2ccc(O)c(I)c2)c(I)c1`, the result was inactive.
With `CCCCCCCCCCCC[N+](C)(C)C`, the AC50 is 26 µM (active).
Turning to `CCCCCCCCCC(=O)O`, the result was inactive.
As for `Cc1cc(F)ccc1-c1cc(N2CC[C@@H](O)[C@H]2CO)ncc1N(C)C(=O)C(C)(C)c1cc(C(F)(F)F)cc(C(F)(F)F)c1`, the AC50 was 31.7 µM (active).
For the molecule `CC(C)(C)c1csc(-c2cc3cc(OCc4ccccc4CC(=O)O)ccc3o2)n1`, the result was inactive.
`CC(=O)N1CCN(c2ccc(OC[C@H]3CO[C@](Cn4ccnc4)(c4ccc(Cl)cc4Cl)O3)cc2)CC1`: the outcome was inactive.
For the molecule `CN(C)c1ccc(C(=C2C=CC(=[N+](C)C)C=C2)c2ccc(N(C)C)cc2)cc1`, the AC50 was 0.822 µM (active).
As to `O=C(Nc1ccc(Cl)cc1)Nc1ccc(Cl)c(Cl)c1`, the half-maximal activity concentration (AC50) was 12.6 µM (active).
On to `CCCCCCCCN(C)CCCCCCCC`, for which the outcome was inactive.
In the case of `c1ccc2ccccc2c1`, the outcome was inactive.
Still for that read-out and setting: under `CCCCCCCCCCCO` stands “inactive”; under `CC[C@@H]1C[C@H](N(Cc2cc(C(F)(F)F)cc(C(F)(F)F)c2)C(C)=O)c2cc(C(F)(F)F)ccc2N1C(=O)OC(C)C`, “inactive”; under `CCCCCCCC[Si](OCC)(OCC)OCC`, “inactive”.
Same read-out and setting: under `O=C(OCCCCCCOC(=O)c1ccccc1)c1ccccc1` stands “inactive”; under `COCC(C)OCC(C)OCC(C)O` (stereo unspecified), “inactive”.
Consider `Cc1oc2c(NC(=O)c3c(Cl)cccc3Cl)cccc2c1C(C)(C)O`, for which the outcome was inactive.
`Clc1cc(Cl)c2c(c1)N=C1CCCCCN1C2`: the outcome was inactive.
Consider `O=C(O)Cn1c(=O)n(Cc2ccc(Br)cc2F)c(=O)c2ccc(Cl)cc21`, for which the result was inactive.
As for `Oc1ccccc1`, the result was inactive.
Same read-out and setting: under `OC12N=C(c3ccccc3)SC1Cc1cc(Cl)ccc12` (stereo unspecified) stands “inactive”; under `Cc1ccc(C(C)C)cc1`, “inactive”.
As to `Cc1cn([C@H]2C[C@H](N=[N+]=[N-])[C@@H](CO)O2)c(=O)[nH]c1=O`, the outcome was inactive.
For the molecule `NC(=O)c1nc(-c2cccc(-c3cc(F)ccc3OCC(F)(F)C(F)(F)F)c2)n[nH]1`, the result was inactive.
In the case of `CCCOC(=O)c1cc(O)c(O)c(O)c1`, the outcome was inactive.
In the case of `O=CCCCC=O`, the outcome was inactive.
On to `COc1cc(C(=O)NC2CCN(C)CC2)ccc1Nc1ncc2c(n1)N(C1CCCC1)CC(F)(F)C(=O)N2C`, for which the AC50 is 31.9 µM (active).

Read-out in a further experiment: not listed separately
Nature of the experiment: BSK_CASM3C_SRB: Viability Assessment in the BioMAP Diversity Plus: CASM3C Assay (AID 2283050).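 Further: total protein by SRB staining as cytotoxicity measure in parallel cultures; cells exposed to compound for 24 h.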 The following applies: primary human coronary artery smooth muscle cells.
For `CCN(Cc1cccc(S(=O)(=O)O)c1)c1ccc(C(=C2C=CC(=[N+](CC)Cc3cccc(S(=O)(=O)O)c3)C=C2)c2ccccc2S(=O)(=O)[O-])cc1`, the result was inactive.
As for `CCCCOC(=O)CC(CC(=O)OCCCC)(OC(C)=O)C(=O)OCCCC`, the result was inactive.
Take `O=c1c(-c2ccc(O)cc2)coc2cc(O)cc(O)c12`: the result was inactive.
On to `CN(C)C(=O)C1(N2CCCCC2)CCN(CC[C@@]2(c3ccc(Cl)c(Cl)c3)CN(C(=O)c3ccccc3)CCO2)CC1`, for which the AC50 is 27.2 µM (active).
For the molecule `CCCCOC(=O)c1ccc(O)cc1`, the result was inactive.
Consider `O=C1CCC(C2CCCCC2)CC1`, for which the outcome was inactive.
In the case of `CCO[Si](CCCNC(N)=O)(OCC)OCC`, the result was inactive.
In the case of `CCCCCCCCCCCCO`, the outcome was inactive.
The same measure, in the same setting: to `C[C@]12CC[C@@H]3c4ccc(O)cc4CC[C@H]3[C@@H]1CCC2=O` belongs “inactive”.
With `CC/C(=C(/CC)c1ccc(O)cc1)c1ccc(O)cc1`, the AC50 is 29.9 µM (active).
Regarding `CCCCCc1ccc(N)cc1`, the outcome was inactive.
As for `CN1C(=O)CC[C@H]1c1cccnc1`, the result was inactive.
On the same count and under the same terms, to `O=C(O)Cc1cc(I)c(Oc2ccc(O)c(I)c2)c(I)c1` belongs “inactive”.
In the case of `CCCCCCCCCCCC[N+](C)(C)C`, the AC50 was 27.6 µM (active).
As to `CCCCCCCCCC(=O)O`, the result was inactive.
With `Cc1cc(F)ccc1-c1cc(N2CC[C@@H](O)[C@H]2CO)ncc1N(C)C(=O)C(C)(C)c1cc(C(F)(F)F)cc(C(F)(F)F)c1`, the concentration at half-maximal activity (AC50) was 29.2 µM (active).
As to `CC(C)(C)c1csc(-c2cc3cc(OCc4ccccc4CC(=O)O)ccc3o2)n1`, the AC50 is 31 µM (active).
Regarding `CC(=O)N1CCN(c2ccc(OC[C@H]3CO[C@](Cn4ccnc4)(c4ccc(Cl)cc4Cl)O3)cc2)CC1`, the result was inactive.
Take `CN(C)c1ccc(C(=C2C=CC(=[N+](C)C)C=C2)c2ccc(N(C)C)cc2)cc1`: the half-maximal activity concentration (AC50) was 7.66 µM (active).
Still for that read-out and setting: under `O=C(Nc1ccc(Cl)cc1)Nc1ccc(Cl)c(Cl)c1` stands 10.6 µM (active).
For `CCCCCCCCN(C)CCCCCCCC`, the outcome was inactive.
Consider `c1ccc2ccccc2c1`, for which the outcome was inactive.
As for `CCCCCCCCCCCO`, the outcome was inactive.
Turning to `CC[C@@H]1C[C@H](N(Cc2cc(C(F)(F)F)cc(C(F)(F)F)c2)C(C)=O)c2cc(C(F)(F)F)ccc2N1C(=O)OC(C)C`, the result was inactive.
Regarding `CCCCCCCC[Si](OCC)(OCC)OCC`, the outcome was inactive.
Consider `O=C(OCCCCCCOC(=O)c1ccccc1)c1ccccc1`, for which the result was inactive.
As to `COCC(C)OCC(C)OCC(C)O` (stereo unspecified), the result was inactive.
In the case of `Cc1oc2c(NC(=O)c3c(Cl)cccc3Cl)cccc2c1C(C)(C)O`, the result was inactive.
Still for that read-out and setting: to `Clc1cc(Cl)c2c(c1)N=C1CCCCCN1C2` belongs “inactive”; to `O=C(O)Cn1c(=O)n(Cc2ccc(Br)cc2F)c(=O)c2ccc(Cl)cc21`, “inactive”.
Turning to `Oc1ccccc1`, the result was inactive.
As to `OC12N=C(c3ccccc3)SC1Cc1cc(Cl)ccc12` (stereo unspecified), the outcome was inactive.
For the molecule `Cc1ccc(C(C)C)cc1`, the outcome was inactive.
On to `Cc1cn([C@H]2C[C@H](N=[N+]=[N-])[C@@H](CO)O2)c(=O)[nH]c1=O`, for which the outcome was inactive.
For the molecule `NC(=O)c1nc(-c2cccc(-c3cc(F)ccc3OCC(F)(F)C(F)(F)F)c2)n[nH]1`, the outcome was inactive.
Turning to `CCCOC(=O)c1cc(O)c(O)c(O)c1`, the result was inactive.
Regarding `O=CCCCC=O`, the result was inactive.
As for `COc1cc(C(=O)NC2CCN(C)CC2)ccc1Nc1ncc2c(n1)N(C1CCCC1)CC(F)(F)C(=O)N2C`, the concentration at half-maximal activity (AC50) is 27.5 µM (active).
